Bioassay records deposited in PubChem BioAssay by University of Kansas High Throughput Screening Laboratory.
mHTT-CaM PPI inh: mutant huntingtin-calmodulin interaction inhibitors – biochemical, AlphaScreen, primary screen | P42858 | AlphaScreen His-mHTT/GST-CaM binding, luminescence | inhibition, % at 15 µM | 3.6% of 190,000 active | AID 1671202, 2021
Pf apPOL inh: Pf-apPOL inhibitors, biochemical, fluorescence. Plasmodium falciparum apicoplast DNA polymerase (apPOL). Recombinant Pf-apPOL, molecular beacon fluorescence, 1.5 h. 0.25% of 210,000 active. inhibition, % at 10 µM
A number is an active result; – = inactive; · = not tested or not shown; ! = not active in a repeat. Compounds with a hit are over-represented: about 3.5% of the library has one in this group of screens. Cut-off read from the data, not from the text of the source: active = inhibition above about 50%; inactive = the rest.

SMILES	mHTT-CaM PPI inh	Pf apPOL inh
Oc1cc2c(cc1C(c1ccc3c(c1)OCO3)N1CCOCC1)OCO2 (stereo not drawn)	94	·
O=C(Nc1ccc2oc(-c3cccc(Br)c3)nc2c1)c1ccc([N+](=O)[O-])cc1	–	–
CCCC(=O)N1CCc2c(c(C(=O)NCc3ccc(Cl)cc3)nn2C)C1	83.9	–
COc1ccc(-c2csc(NC(=O)c3ccc(Br)s3)n2)cc1OC	69!	64!
CCOc1cc([N+](=O)[O-])cc(/C=C2\SC(=O)NC2=O)c1O	–	71
Cc1ccc2cccc(SCC(=O)Nc3ccc(F)cc3)c2n1	–	–
CN1CCN(Cc2cncc(-c3cc4ccccc4s3)c2)CC1	54.9	–
CN(C)c1ccc(-c2nc3ccc(N)cc3[nH]2)cc1	56	–
Fc1ccc(C2Nc3c(F)cccc3C3C=CCC32)cc1 (stereo not drawn)	57	–
COc1ccc(C=C2Oc3c(CN(C)C)c(O)c(CN(C)C)c(C)c3C2=O)cc1OC	–	–
Cc1cc(C)c2c(c1)/C(=c1/sc3n(c1=O)CN(c1cccc(Br)c1)CN=3)C(=O)N2	–	–
COc1ccc(Nc2nc(Cl)nc(Nc3cccc([N+](=O)[O-])c3)n2)cc1	78	–
CCc1ccc(S(=O)(=O)N2CCSC2c2ccc(OC)cc2)cc1 (stereo not drawn)	–	–
COCc1cc(CN2CCCCC2)c(O)c2ncccc12	100	–
O=C(CCNc1ccc(F)c(Cl)c1)c1ccccc1	–	–
CCCc1cc(C2CCCN2C(=O)Nc2cc(OC)ccc2OC)no1 (stereo not drawn)	–	–
Cc1nc(SCC(=O)c2ccccc2)c(C#N)c(C)c1C	–	–
Cc1ccnc(NC(=O)C2CCCC2)c1	–	–
CN(C)S(=O)(=O)N1CCc2nc(NC(=O)c3cccs3)sc2C1	–	–
COc1ccc(N2CC(c3nnc(NC(=O)Cc4cccc(OC)c4)o3)CC2=O)cc1 (stereo not drawn)	53.4	–
COc1cccc(-c2nc(C3CCN(C(=O)c4ccc(Br)cc4)CC3)no2)c1	–	–
O=C(NCCN1CCC(Cc2ccccc2)CC1)C1CCN(c2ccncc2)CC1	–	–
CC(=O)c1ccc(NC(=O)N2CCc3c(c(COCc4cccc(F)c4)nn3C)C2)cc1	–	–
CSc1cccc2sc(N(CCN(C)C)C(=O)c3ccc(N(C)C)cc3)nc12	–	–
Cc1ccc(C)c(S(=O)(=O)N2CCCC(C)(C(=O)NCc3ccccc3)C2)c1 (stereo not drawn)	–	–
SMILES	mHTT-CaM PPI inh	Pf apPOL inh
Cc1c(C=O)c(C=O)c(C)n1-c1ccc(N(C)C)cc1	–	–
Fc1cccc2c1NC(c1ccc(Br)cc1)C1CC=CC21 (stereo not drawn)	–	–
O=C(NCc1ccccc1F)c1cc2n(n1)CCCN(Cc1ccc(Cl)cc1)C2=O	–	–
COc1ccc(-c2nc3n(n2)C(c2ccc(Cl)cc2)C2=C(CCCC2=O)N3)cc1OC (stereo not drawn)	–	–
O=C(NCc1ccccc1)c1c[nH]c2ccc(S(=O)(=O)Nc3ccccc3F)cc2c1=O	–	–
Cc1cccc(C(=O)N2CCC(=O)N([C@H](COCc3ccccc3)Cc3ccccc3)CC2)c1	64.6!	–
COc1ccc(NC(=O)C2CN(S(=O)(=O)C3CC3)CC23CCCCC3)cc1 (stereo not drawn)	57.9	–
CCn1c(N2CCC(C(=O)NCCC3=CCCCC3)CC2)cc(=O)n(C)c1=O	50.9	–
CC(C)c1ccc(C2C3=C(CC(C)(C)CC3=O)NC3=C2C(=O)c2ccccc23)cc1 (stereo not drawn)	65	–
Clc1cc2nc(-c3ccco3)c(-c3ccco3)nc2cc1Cl	100	–
CCN(CC)S(=O)(=O)c1ccc2oc(C(=O)Nc3cc(Cl)ccc3OC)c(C)c2c1	–	–
Cc1ccc2oc(C(=O)Nc3ccc(F)c(Cl)c3)cc2n1	–	–
COCCCNC(=O)c1cccc(Cl)c1	–	–
CCSc1nc(O)c(C(C)CC)c(=O)[nH]1 (stereo not drawn)	–	–
O=C1S/C(=C\c2ccc(F)cc2)C(=O)N1CNc1ccc(Br)cc1	–	–
O=C(Nc1ccc(Cl)cc1Cl)c1cnn2c1NC(c1ccco1)CC2C(F)(F)F (stereo not drawn)	–	–
CN(C)c1ccc(C(CNC(=O)C(=O)NCC2CCCO2)N2CCc3ccccc32)cc1 (stereo not drawn)	65	–
Cc1ccc(C2=NN(C(=O)C3CCCO3)C(c3ccccc3F)C2)cc1 (stereo not drawn)	–	–
CCCC1CCC2(CCCN2CCOC(=S)Nc2ccccc2)CC1 (stereo not drawn)	61.0	–
CC(C)CC(C(=O)Nc1cccc(C(F)(F)F)c1)N1C(=O)c2ccccc2C1=O (stereo not drawn)	57	–
O=C1C(c2ccncc2)N(Cc2ccco2)C(=O)CN1c1ccccc1 (stereo not drawn)	–	–
COc1ccc(C(=O)NCCc2nc3ccccc3n2Cc2ccccc2F)cc1OC	–	–
COc1ccccc1NS(=O)(=O)c1ccc2[nH]c3c(c2c1)CCCCC3	97	–
COCCNC(=O)Cn1cc(-c2ccc(F)cc2)oc1=O	–	–
C=C(C)Cn1c(=O)c2c(nc3n(-c4ccc(S(N)(=O)=O)cc4)c(C)c(C)n23)n(C)c1=O	–	–
SMILES	mHTT-CaM PPI inh	Pf apPOL inh
NCCCCCCNC(=O)c1c(O)c2cccc3c2n(c1=O)CC3	100	–
Cc1cccc(-c2cnc(N3CCC(C(=O)Nc4ccc(F)cc4)CC3)nc2)c1	100.1	–
N=C1S/C(=C\c2ccc(-c3ccc(F)cc3F)o2)C(=O)N1c1nccs1	–	–
CSc1nnc(-c2ccco2)c(-c2ccco2)n1	–	–
COc1ccc(OC)c(CNC(=O)CN2N=C(c3ccc(Cl)cc3)CCC2=O)c1	–	–
Cc1cnc2c(ccc3c(C)c(C)cnc32)c1C	100.2	·
Cn1c(N2CCC(C(=O)N3CCCCCC3)CC2)cc(=O)n(C)c1=O	–	–
Cc1c(N=Cc2cc([N+](=O)[O-])c(Cl)cc2Cl)c(=O)n(-c2ccccc2)n1C	–	–
COc1c(I)cc(Cl)c2cccnc12	·	–
Cc1ccc(-n2cc3c(c2-c2ccccc2)c(=O)n(C)c(=O)n3C)c(C)c1	–	83
CN(C)c1ccc(NC(=O)CN2CCN(C3c4ccccc4-c4ccccc43)CC2)cc1	–	–
O=C(Nc1nnc(SCc2ccccc2F)s1)c1ccccc1C(F)(F)F	–	–
Cc1ccccc1NC1=C(N)C(=O)c2ccccc2C1=O	59	–
COc1ccc(NS(=O)(=O)c2cccc(C(=O)Nc3ccc(C)cc3)c2)cc1	–	95.2
O=C(c1ccccc1)N1CCC2(CC1)NC(=O)N(Cc1ccc(F)cc1)C2=O	–	–
Cc1[nH]c2c(c1C)C(=O)CC(C)(C)C2	68.0	·
COc1cccc(/C=C2\N=C(c3ccc(OC)c(OC)c3)OC2=O)c1	–	–
Cc1ccc(-c2ccc(C)cc2[N+](=O)[O-])c([N+](=O)[O-])c1	·	–
O=C(NCc1cc(F)ccc1F)C1CN(S(=O)(=O)c2cccnc2)CC12CCCCC2 (stereo not drawn)	–	–
CC(=O)N1CCN(Cc2c(-c3ccc(F)cc3)nc3sc(C)cn23)CC1	–	–
O=C(CSc1ccccn1)NC1CC1	–	–
c1ccc2c3c([nH]c2c1)-c1nonc1CC3	–	93!
